# Measured values as given in the supplement of paper PMC3842684.
# Key:
# [1] = test system: P. falciparum NF54-pfs16-GFP early (I-III) stage gametocytes; assay: relative % inhibition of viable gametocyte number; higher = more gametocytocidal; conditions: stage: early (I-III) gametocyte, incubation 72 h
# How it was run: (§1)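 Viable gametocytes were counted by confocal imaging as elongated GFP objects carrying MitoTracker Red signal above a cut-off, after 72 h of compound exposure (5 or 0.5 µM) at 37°C in 5% CO2 and 5% O2 and overnight staining. The NF54 pfs16-GFP gametocytes had been magnet-isolated at early (I/IIa, day 2) or late (day 8) stage and plated at 10% parasitaemia, 0.1% haematocrit in 384-well poly-D-lysine imaging plates. Relative inhibition was normalised to vehicle and positive-control wells within each plate.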
# [2] = test system: P. falciparum NF54-pfs16-GFP late (IV-V) stage gametocytes; assay: as above; conditions: stage: late (IV-V) gametocyte, incubation 72 h
# How it was run: as §1
SMILES,relative % inhibition ([1]; 0.5 µM) [%],relative % inhibition ([1]; 5 µM) [%],relative % inhibition ([2]; 0.5 µM) [%],relative % inhibition ([2]; 5 µM) [%]
c1ccc(-c2ccc(-c3nc4ccccc4[nH]3)cc2)cc1,-4.6,-6.39,15.9,5.71
O=C(Nc1ccc(CN2CCOCC2)cc1)c1ccc(-c2ccc(Br)cc2)o1,16.2,-18,27.9,4.05
OC(CNC1CCCCC1)Cn1c2ccc(I)cc2c2cc(I)ccc21 (centres undefined),60.7,95.2,84.7,98.5
CCCc1c(CC)c(=N)c2ccccc2n1C,25.1,19.6,7.6,-7.96
N=c1c2ccccc2nnn1-c1cccc(C(F)(F)F)c1,1.39,17.4,14.7,46.2
Cc1cc(Nc2ccc(Cl)cc2)n2nc(C(F)(F)F)nc2n1,4.02,-6.02,7.36,-10.1
O=C(Nc1ccc(-c2nc3cc4ccccc4cc3[nH]2)cc1)c1cccc(Br)c1,23.2,34.5,-2.59,7.93
CCCn1c(=N)c(C(=O)NC2CCCCC2)cc2c(=O)n3cccc(C)c3nc21,13.4,24.4,-19.9,8.02
O=C(NC1CCN(Cc2ccccc2)CC1)c1cc(-c2cccnc2)nc2ccc(Cl)cc12,3.2,46.2,-30.4,-0.963
CC(C)(C)c1ccc(C(=O)Nc2c3c(nn2-c2cccc(Cl)c2)CSC3)cc1,-12.5,10.5,-5.32,8.85
Cc1ccccc1OCCSc1nc2ccc(NC(=O)c3cccs3)cc2s1,11.4,19.4,18.1,35.8
CCCc1c(C)nc2ccc(Br)cc2c1O,4.64,-4.44,25.1,59.8
CCn1c2c(c(=N)c3c1CCC3)CCCC2,-1.17,25.3,10.1,-7.91
O=C(CSc1ccc2nnc(-c3cccc(F)c3)n2n1)Nc1ccc2c(c1)OCO2,10.3,1.63,19,32.1
Cc1cc(NC(=O)C2c3ccccc3C(=O)N(CC(C)C)C2c2cccs2)no1 (centres undefined),37.5,90.8,31.5,36.1
CC(C)(C)CC(C)(C)NCC(O)COc1ccc(Cl)cc1Cl (centres undefined),34.8,92.4,90.2,114
CSC1=NC(=Nc2c(C)cccc2C)C2(CCC(C(C)(C)C)CC2)N1c1ccc(Cl)cc1 (centres undefined),24.7,4.25,93.4,103
COc1ccc(N2CCN(C(CNC(=O)CC(C)(C)C)c3ccc4c(c3)OCO4)CC2)cc1 (centres undefined),31.4,24.4,42.2,25.6

SMILES,relative % inhibition ([1]; 0.5 µM) [%],relative % inhibition ([1]; 5 µM) [%],relative % inhibition ([2]; 0.5 µM) [%],relative % inhibition ([2]; 5 µM) [%]
COc1cccc(C(=O)Nc2ccc(-c3nc4ccccc4[nH]3)cc2)c1,12.4,-15.3,20,-5.77
Cc1cc(NC(=O)c2cccc(C(F)(F)F)c2)n(-c2nc(-c3ccc4c(c3)OCO4)cs2)n1,-23.4,-25.9,18.8,10.5
COc1cc2cc(C(=O)Nc3ccccc3)c(N)nc2cc1OC,16.8,99,3.1,-13.4
Nc1ccc(-c2nc3cc(Cc4ccc5[nH]c(-c6ccc(N)cc6)nc5c4)ccc3[nH]2)cc1,14.7,100,14.6,85.1
COc1ccc(C2c3ccc4ccccc4c3Oc3ncn(CCCn4ccnc4)c(=N)c32)cc1OC (centres undefined),59.1,-9.76,49.2,74.6
Cc1cc(Nc2cccc(F)c2)nc(NCc2ccccc2)n1,28.5,72.2,24.1,34.6
CN(C)CCCNc1c2ccccc2nc2ccccc12,85.1,101,57.9,101
CCN1CCN(c2cc(C)c3cc(NC(=O)c4ccc(OC)c(OC)c4)ccc3n2)CC1,11.4,14.1,-6.56,3.96
Cc1cc(N(C)C)nc(Nc2ccc(NC(=O)Nc3ccccc3)cc2)n1,24.5,8.02,24,1.55
Clc1cc(Br)ccc1-c1ccc(CNCC2CCNCC2)o1,92.6,100,36.1,89.9
O=C(NCC(c1ccsc1)N1CCCCCC1)c1ccc(C(F)(F)F)cc1 (centres undefined),-5.22,0.803,-0.775,5.04
O=C(Nc1ccsc1C(=O)NC1CCCCC1)c1ccc(F)cc1,-1.56,19.9,-4.86,-23.6
COc1ccc(C2C(C(=O)Nc3cccc(OC)c3)c3ccccc3C(=O)N2C2CCCCC2)cc1 (centres undefined),15.6,87.5,5.71,78.2
CCOc1ccc2nc(C)cc(Nc3ccc(N(C)C)cc3)c2c1,15.2,-42.1,-6.75,-10.3
N#Cc1nc(Cc2cccc3ccccc23)oc1N1CCN(C(c2ccccc2)c2ccccc2)CC1,-3.05,2.44,7.14,40.5
CCOc1cc(Cl)c(C(C)NC(=O)c2cccc(OC)c2)cc1OCC (centres undefined),24.8,60.9,-6.93,41.6
COc1ccc(C)c2sc(N(Cc3cccnc3)C(=O)c3ccc(C#N)cc3)nc12,11.9,35.9,-23.5,7.81
COc1cc2c(cc1OC)C1=NNC(=O)C1=NC(C)(C)C2,71.5,88.6,100,98.5
